rTrxR1 inhibitor = qHTS Assay for Inhibitors of Mammalian Selenoprotein Thioredoxin Reductase 1 (TrxR1): qHTS. 390,000 tested, 1% active. Thioredoxin reductase 1, cytoplasmic (Rattus norvegicus), O89049. recombinant rTrxR1, NADPH fluorescence consumption, selenite substrate. Potency, µM (series often up to 114 µM), most hits filed as inhibitors; further: nearly all actives have a fitted effect of over 65% in size
Target sequence (O89049 whole entry, looked up): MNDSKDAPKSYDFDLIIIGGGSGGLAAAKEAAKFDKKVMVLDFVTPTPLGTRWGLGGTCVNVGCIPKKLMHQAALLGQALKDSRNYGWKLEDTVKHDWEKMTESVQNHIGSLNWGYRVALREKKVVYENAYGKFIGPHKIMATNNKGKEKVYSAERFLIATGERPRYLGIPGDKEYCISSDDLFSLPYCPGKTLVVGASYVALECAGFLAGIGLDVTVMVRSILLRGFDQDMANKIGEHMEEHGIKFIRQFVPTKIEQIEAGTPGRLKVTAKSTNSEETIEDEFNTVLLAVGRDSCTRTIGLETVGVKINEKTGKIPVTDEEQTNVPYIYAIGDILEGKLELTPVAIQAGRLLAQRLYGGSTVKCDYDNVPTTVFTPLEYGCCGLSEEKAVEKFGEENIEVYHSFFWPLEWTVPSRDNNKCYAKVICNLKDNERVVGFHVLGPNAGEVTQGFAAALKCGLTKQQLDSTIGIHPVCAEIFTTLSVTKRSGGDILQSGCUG
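Rat TrxR1 (90 nM in the dispensed reagent) was pre-reduced with 400 uM NADPH for 5 min at room temperature, then incubated with compound for 15 min. After 400 uM selenite was added, NADPH fluorescence (Ex 340/Em 450 nm) was followed for 8 min.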
miR-21 act = qHTS Assay for Modulators of miRNAs and/orActivators of miR-21; Potency, µM (titrated, usually from 38.3 µM), most hits filed as activators; HeLa miR-21 FLuc reporter, luciferase, 48 h; 340,000 tested, under 10 active; AID 2288, 2010;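 further: miR-21 action dims this reporter so a rising signal means less miR-21 action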
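Luminescence from a firefly luciferase reporter carrying a miR-21 binding site downstream, stably expressed under a CMV promoter in HeLa cells that make miR-21 endogenously, reports miRNA modulation after 48 h compound exposure up to approximately 40uM final.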
ClpP mod = qHTS Assay for Activators of ClpP. ATP-dependent Clp protease proteolytic subunit (Bacillus subtilis (strain 168)), P80244. purified B. subtilis ClpP, FRET peptide cleavage, 20 min. Potency, µM (highest dose often 57.5 µM). 340,000 tested, 1.9% active. AID 651965, 2013; active means well fitted falling curve with a large enough effect; inconclusive means small, poorly fitted or top-dose-only effect; inactive means no such curve, though single readings can be large or run the other way; further: the source files actives as falling curves though it sought activators and does not explain the sign; nearly all actives have a fitted effect of over 65% in size
Target sequence (P80244 whole entry, looked up): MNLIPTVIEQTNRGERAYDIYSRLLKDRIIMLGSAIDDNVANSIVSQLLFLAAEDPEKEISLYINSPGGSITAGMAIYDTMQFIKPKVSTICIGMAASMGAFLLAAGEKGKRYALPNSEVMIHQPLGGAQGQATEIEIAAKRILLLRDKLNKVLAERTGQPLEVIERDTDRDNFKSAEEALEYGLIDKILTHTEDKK
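Purified B. subtilis ClpP, 10 microg/mL final in Tris/HCl pH8 with KCl, BSA, glycerol and Tween-20, cleaved an Abz/nitrotyrosine-quenched decapeptide. Fluorescence (ex 320, em 430) was read at 0 and 20 min at room temperature. Delta was normalized to 5.8 microM ADEP and DMSO/no-enzyme controls.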
Anesthetic bind = qHTS Assay for Identification of Novel General Anesthetics. Ferritin light chain (Equus caballus), P02791. apoferritin/1-aminoanthracene competitive binding, fluorescence. Potency, µM (series often up to 77.5 µM), actives largely listed as inhibitors. 350,000 tested, 0.074% active. AID 485281, 2010; further: nearly all actives have a fitted effect of over 20% in size
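10 uM apoferritin + 50% sat. 1-AMA, PBS; cpd 10 min RT; Ex380/Em535 endpoint; normalized to free probe vs complex; 4-param Hill fit; propofol titration as pos. ctrl.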
TrxR1 substrate = qHTS Assay for Substrates of Mammalian Selenoprotein Thioredoxin Reductase 1 (TrxR1): qHTS; Thioredoxin reductase 1, cytoplasmic (Rattus norvegicus), O89049; purified TrxR1 substrate turnover, NADPH consumption readout; Potency, µM (titrated, usually from 114 µM); 390,000 tested, 0.01% active; further: nearly all actives have a fitted effect of over 50% in size
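Rat TrxR1, dispensed at 90 nM, was prereduced with 400 uM NADPH (final) for 5 min at ~22 deg C, then incubated with compound 15 min before 400 uM selenite. A first-read NADPH fluorescence drop versus no-compound background flagged substrates.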
Each line names hits and unclear results; the compound was inactive in the other large screens; ! = not active in a repeat. A selection: hits, their analogues and other compounds. The true share with any hit is near 2.5%. Unless noted, the call rests on the fitted dose curve; in most records, active means well fitted curve in the direction sought with a large enough effect; inconclusive means small, poorly fitted or top-dose-only effect, or another doubt; inactive means no such curve, though single readings can be large; an effect the other way counts as inactive or inconclusive.

COC(=O)c1ccc(NC(=O)CCn2cccn2)cc1	none
CCCCc1cc(=O)oc2cc(C)cc(OCC(=O)O)c12	ClpP mod 8.9µM
CCOC(=O)c1ccc(NC(=O)CN2C(=O)CC(c3ccc(C)c(C)c3)=Nc3ccccc32)cc1	none
Fc1ccccc1-n1ncc2c1ncn1nc(Cc3ccccc3)nc21	none
Cc1ccc(NC(=O)CCc2nnc3n(CC(C)C)c(=O)c4ccccc4n23)cc1C	none
Cc1ccc(C)c(-c2nnc(NC(=O)c3ccc4c(c3)OCCO4)o2)c1	none
Clc1ccc(CCNc2ncnc3c2c(-c2ccccc2)cn3-c2ccccc2)cc1	ClpP mod 20µM
Cc1ccc(C2=CC(c3ccccc3F)n3c(nc4ccccc43)N2)cc1C (stereo not drawn)	none
O=C(O)c1cc(N2C(=O)C3CC=CCC3C2=O)ccc1NCc1cccnc1 (stereo not drawn)	ClpP mod 32µM
CCOc1cccc(-c2nc3cc(C)ccc3o2)c1	ClpP mod inconclusive
COc1ccccc1NC(=O)C(C)Sc1nnc2ccc3ccccc3n12 (stereo not drawn)	none
COc1ccc2oc(C(=O)OCC(=O)NC3CC3)c(C)c2c1	none
Cc1nn2c3c(cnc2c1-c1ccc(Cl)cc1)C(=O)CC(c1ccc(C(C)C)cc1)C3 (stereo not drawn)	none
Cc1c(C#N)c(=O)oc2ccc3ccccc3c12	ClpP mod 7.9µM
COc1ccc(NC(=O)CCCn2nc(C)c3sc4ccccc4c3c2=O)cc1	none
CC(Sc1ccc2ccccc2n1)C(=O)O (stereo not drawn)	none
COc1ccc(C(c2nnnn2C2CCCCC2)N2CCN(c3ccc(OC)cc3)CC2)cc1 (stereo not drawn)	none
CC1CCN(C(=O)Cn2cc(SCc3ccccc3)c3ccccc32)CC1	none
CCOC(=O)c1cnc2c(F)ccc(F)c2c1Sc1ccccc1	rTrxR1 inhibitor 56µM (no result: ClpP mod)
O=C(Nc1ccc(OC(F)(F)F)cc1)C(Cc1ccccc1)NS(=O)(=O)c1cccc2nsnc12 (stereo not drawn)	Anesthetic bind inconclusive
COc1ccc(C(=O)Nn2cnc3scc(-c4cccs4)c3c2=O)c(O)c1	ClpP mod 32µM
CCOC(=O)c1sc(Nc2nc3c(OC)cccc3s2)cc1C	ClpP mod 25.1µM
COc1ccc(N2CCN(C(CNC(=O)C(=O)NCc3ccc(F)cc3)c3cccnc3)CC2)cc1 (stereo not drawn)	none
CCN(CC)c1nn2c(=O)c(C(=O)NCCc3ccc(C)cc3)cnc2s1	ClpP mod 16µM
Cc1ccc2cc(CN(c3ccccc3)S(=O)(=O)c3ccccc3)c(=O)[nH]c2c1	none (no result: ClpP mod)
N#Cc1cc2c(ccc3ccccc32)oc1=O	none (no result: ClpP mod)
CC(=O)c1ccc(NC(=O)c2nn(C)c3c2COc2ccccc2-3)cc1	none
CC1Cc2cc(S(=O)(=O)CCC(=O)Nc3ccccc3F)ccc2N1C(=O)C1CC1 (stereo not drawn)	none
CCOc1ncccc1C(=O)Nc1cc(S(=O)(=O)N2CCCCC2)ccc1Cl	ClpP mod 32µM (no result: miR-21 act, Anesthetic bind)
C[C@H]1CN([C@@H](C)CO)C(=O)c2cccc(NC(=O)c3ccncc3)c2O[C@H]1CN(C)C(=O)Nc1ccccc1	rTrxR1 inhibitor 56µM (no result: miR-21 act, Anesthetic bind)
Cc1cccc(N(Cc2cc3ccccc3[nH]c2=O)S(=O)(=O)c2ccccc2)c1	ClpP mod 32µM
COc1ccc(-c2cc(C(F)(F)F)nc(SCCC(=O)N3CCOCC3)n2)cc1	ClpP mod 25µM
Cc1ccccc1NC(=O)CSc1cn(CC(=O)N2CCCCCC2)c2ccccc12	Anesthetic bind inconclusive
Cc1cccc(N(Cc2cc3ccc(C)cc3[nH]c2=O)S(=O)(=O)c2ccccc2)c1	ClpP mod 25µM
Cc1cc(C)c(NC(=O)Cn2c(=O)n(CCc3ccccc3)c(=O)c3ccccc32)c(C)c1	none
O=c1c(C(c2ccc(Br)cc2)c2c(O)nc3n(c2=O)CCS3)c(O)nc2n1CCS2	rTrxR1 inhibitor 1.6µM (no result: ClpP mod)
O=c1cc(-c2ccc(F)cc2)oc2ccccc12	none (no result: miR-21 act, Anesthetic bind)
Cc1c(C)n(CC(O)CN2CCN(C)CC2)c2ccccc12 (stereo not drawn)	none
Cc1cccn2c(=O)c(C(=O)NCCc3ccc(S(N)(=O)=O)cc3)c(O)nc12	ClpP mod inconclusive
CCOC(=O)CC1=C(C(=O)OCC)C(c2ccncc2)C(C#N)=C(N)O1 (stereo not drawn)	none
Cc1ccc(Cl)cc1NC(=O)c1oc2c(c1C)-c1[nH]ncc1CC2	miR-21 act inconclusive
Cc1ccc(OCCn2cc(/C=C3\C(=O)NN(c4ccccc4)C3=O)c3ccccc32)cc1	ClpP mod 18µM
Nc1nc(-c2cccnc2)nn1S(=O)(=O)c1ccccc1	ClpP mod 35µM (no result: miR-21 act, Anesthetic bind)
CC(C)Oc1ccc(CNC(=O)Nc2ccc3c(c2)N(C)C(=O)c2ccccc2S3)cc1	none
CCOc1ccc2[nH]c3c(N4CCN(c5ccccn5)CC4)ncnc3c2c1	ClpP mod 28.2µM
CC(C)(C)OC(=O)N1CCC(c2c(C(=O)NCc3cccs3)cnn2-c2cccc(F)c2)CC1	miR-21 act inconclusive
O=C1N(Cc2ccccc2)CC2(Br)COCOC12O (stereo not drawn)	rTrxR1 inhibitor 2.2µM (no result: miR-21 act, Anesthetic bind)
CC(=O)c1ccc(NC(=O)C2C3C=CC(O3)C2C(=O)O)cc1 (stereo not drawn)	none (no result: ClpP mod)
COc1cccc(C(c2sc3nc(-c4ccco4)nn3c2O)N2CCOCC2)c1 (stereo not drawn)	none
CC1(C)CC(=O)c2cc(OCC(=O)O)ccc2O1	ClpP mod 25µM
CCOc1ccc(-n2cc(-c3ccccc3)c3c(NCCc4ccccc4)ncnc32)cc1	ClpP mod 25µM
CCc1cc(C(=O)Nc2c(C)nn(Cc3ccc(C)cc3)c2C)no1	none
CCc1ccc2c(c1)C(C)=CC(C)(C)N2	ClpP mod 31.6µM
CC(=O)c1cccc(-n2c(CCC(=O)O)ccc2-c2ccccc2)c1	rTrxR1 inhibitor 50µM
N#Cc1ccc(-c2cccs2)nc1SCc1ccc(Cl)cc1Cl	none
COCc1cc(S(=O)c2ccc(Cl)cc2)nc(C)n1 (stereo not drawn)	rTrxR1 inhibitor 14µM
Cc1cccc(-n2cc(-c3ccccc3)c3c(NC(C)C)ncnc32)c1	none
Cc1ccc(Cl)cc1NS(=O)(=O)c1cc2c3c(c1)CC(=O)N3CCC2	none
COc1ccc(CCNC(=O)c2cnc3sc(N4CCOCC4)nn3c2=O)cc1	ClpP mod 28µM
N#CC(C(N)=O)=C1CCCCC1	none (no result: ClpP mod)
COc1ccc2oc(C(=O)OC(C)C(=O)NCc3ccccc3)c(C)c2c1 (stereo not drawn)	none (no result: miR-21 act, ClpP mod, Anesthetic bind)
CCc1ccc(CNC(=O)c2cnc3sc(N(CC)CC)nn3c2=O)cc1	ClpP mod 13µM
COc1ccc(C(=O)N/N=C/c2sc(=O)n(Cc3cccc(C(=O)O)c3)c2Cl)cc1	rTrxR1 inhibitor 79µM
Cc1cc(C)n(CC(O)Cn2c(C)c(C)c3ccccc32)n1 (stereo not drawn)	ClpP mod 32µM
